Results as given in the supplement of paper PMC4466236.
Over roughly 33,000 sequences, “E-score (dimensionless, -0.5 to 0.5)” has its median near -0.058; the highest 2% begin near 0.35. The list comes from a sample in which the highest values are over-represented; it also holds similar and randomly drawn sequences.

System: MvaT
Test: PBM 8-mer E-score (mean of HK and ME arrays) (E-score (dimensionless, -0.5 to 0.5)); higher = stronger relative binding preference
Experimental: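 Protein binding microarray: GST-tagged full-length MvaT (P. aeruginosa PAO1) bound to two universal double-stranded 60-mer arrays (ME and HK), each with a constant 25-mer primer and a variable 35-mer region covering all 8-mers. The 8-mer E-score (rank-based, range -0.5 to 0.5, >0.45 = specific binding) is the mean of the two arrays.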

Sequence | PBM 8-mer E-score
CCTATACA | 0.116
AATAAATC | 0.319
CTATGTAC | 0.112
AAACTTTC | 0.312
TAGTCGGA | -0.0242
ACACAGGC | -0.0277
AAATTTGA | 0.189
ACGGAAGG | -0.218
CACGTGCA | -0.0519
ATTTATTC | 0.295
CCCACACC | 0.0355
CTTATTCA | 0.194
AACCGAAG | 0.0622
GCGTTATA | 0.252
AGTGCCGG | -0.0286
ACTTTATC | 0.105
ATTAATAG | 0.426
AATATATG | 0.446
CGGAGACA | 0.0514
TACCATAA | 0.271
GGTTATAA | 0.344
AGTTAAAT | 0.383
ATAACAAC | 0.228
AAGGGGTA | -0.15
CCGCACGG | -0.212

Sequence | PBM 8-mer E-score
GAACGTTA | 0.207
CATTAAAA | 0.201
AACGTAGT | 0.000134
GATAAGAA | 0.121
CTTATCGC | 0.049
CATAAACA | 0.221
ACATATAT | 0.47
CTAATAAC | 0.326
ACACGTGT | -0.0859
AACTTAGT | 0.289
ACTATAAA | 0.316
AGTTAACC | 0.142
AAGCAGCC | -0.138
GTATGAAA | 0.222
AGATCGCG | -0.153
AGGTATGA | 0.12
AGTACAGG | 0.0418
AGTATTTA | 0.33
AGTATTAT | 0.42
TAATAAGA | 0.375
AGATTGAC | -0.15
GATATACC | 0.178
GTTTTTTA | 0.248
ATTCGGTG | -0.00558
AATTTATC | 0.276

Sequence | PBM 8-mer E-score
AAATAAGC | 0.275
CCCTACCC | -0.224
CAATAAAG | 0.252
CGTTAAAA | 0.295
ATTTACGA | 0.167
CACATTAG | 0.162
ACTAACTG | 0.191
ATATCTAG | 0.252
AATAATCG | 0.309
GTTTAAAC | 0.406
AGATAAAA | 0.178
ATCCGTTC | -0.0995
AGGATAAA | 0.22
ATTATGAA | 0.269
GGCGGTTA | -0.177
TACGATCA | 0.0229
CTGTTAAC | 0.141
ATATTAAC | 0.434
ATTTAATA | 0.411
AAAATTTA | 0.311
ATCCCAGA | -0.203
ATTTAATC | 0.346
CCGTGCGA | -0.193
AACTTATT | 0.398
ATAATTTA | 0.416

Sequence | PBM 8-mer E-score
ACGAGGCT | -0.135
TAAAATTA | 0.288
CCATTATA | 0.302
CTTAATTA | 0.454
TGGTGCAA | 0.0798
ATACACAG | 0.0306
GATCAATA | 0.152
ATTAATGA | 0.363
AATATAAT | 0.449
AGAAGTTC | 0.223
AGTCCACT | -0.0256
TCTATAAA | 0.103
TGGCAACA | -0.122
GATTAAGA | 0.157
CTATTGTA | 0.34
GTATAACA | 0.3
CTAATTCA | 0.228
ACTAATAA | 0.399
CAAATTAG | 0.18
ATTAATGG | 0.262
AAAACTTT | 0.354
TATTAACA | 0.437
CGTGCGCC | -0.27
CAATTATC | 0.264
CATCTCCG | -0.186

Sequence | PBM 8-mer E-score
GGGTTCAC | -0.111
AAGCATAG | -0.033
ATTTATAC | 0.383
GAACAATA | 0.267
GAAATACA | 0.0961
AAAATACC | 0.265
CCTACGAG | -0.148
GCCCCCGC | -0.248
ACCGTAGA | -0.0538
AGCTGTCA | -0.156
CGTATATA | 0.378
ATTTATCG | 0.291
GGGATATA | 0.218
GTATTTAA | 0.368
CATAATGA | 0.233
GCCCCACC | -0.292
GAAAAATA | 0.317
GATACCGA | 0.0372
GATTAAAA | 0.217
CATATAAA | 0.365
AAATAAAC | 0.334
AATCAATA | 0.283
ATCCAGAA | 0.0751
GAACGGGA | -0.0641
CAATACTC | 0.106

Sequence | PBM 8-mer E-score
CTTATTTA | 0.391
ATGCGCGG | -0.207
ACCAATAT | 0.282
GTATTTTA | 0.37
GATTTGAA | 0.2
GTTTAAGA | 0.246
TCATTAAA | 0.228
ATAACTAT | 0.388
CTGCTGTC | -0.222
CGGTGCTA | -0.21
GTAGTATA | 0.319
CGGTACCG | -0.0831
AAAGTAGG | 0.0451
ATCACGGG | -0.203
CCTATATA | 0.35
ATATTTGC | 0.351
ATGTGGGA | 0.0305
GCTATAGA | -0.132
GTTGGGGA | -0.0857
CGAATTTA | 0.157
AGTCCAGA | -0.101
GGCCCACC | -0.28
AAAACTTC | 0.149
ATAACTGC | 0.286
TCAATAAA | 0.22

Sequence | PBM 8-mer E-score
GTAATAAC | 0.297
ATCATTAA | 0.259
GGGCTCCA | -0.168
TATAAGAA | 0.369
AGTTATAT | 0.437
GAATGTAA | 0.232
CTTAATAC | 0.286
ATTAAAAT | 0.29
GATACAAA | 0.247
CTACCTAC | -0.00994
GTATTCTA | 0.112
AATTAACG | 0.28
AAATATCA | 0.304
TGTCCCAA | 0.187
AGTATAAT | 0.336
AGACCATA | 0.00218
CATGGAGC | -0.21
AATACTAA | 0.356
CCGACTAG | -0.0959
ATTAAAAC | 0.301
GAAAGGGC | -0.199
CTGTATTA | 0.36
GTTATATA | 0.456
AGGATAAT | 0.353
CTATTGTC | 0.12

Sequence | PBM 8-mer E-score
TATATAGA | 0.434
ACATATTA | 0.44
ACAGCATA | 0.147
CCCTACAC | -0.212
CCAAATCC | -0.193
TATATACA | 0.456
ACAGGTTG | -0.21
AAATAGTG | 0.136
GACATTAA | 0.222
ATAGCAGC | 0.0386
AATATGTA | 0.365
TACGTGCA | 0.0131
AAAACCGC | 0.058
ACAAATAT | 0.405
ACGATTAT | 0.245
TAGGGCAA | -0.0392
AAGAGACT | -0.04
ATAACAAG | 0.283
AAATTACA | 0.274
GAATCGCC | -0.206
GCAATTAC | 0.169
CGAAATAC | 0.0434
TAGGAAAA | 0.015
ACTTAATG | 0.287
AGTTTAAG | 0.257

Sequence | PBM 8-mer E-score
CGCGCATA | 0.113
AAATTAGA | 0.191
AAGTAATC | 0.186
AACATTAA | 0.397
GTTTATGA | 0.208
ATATTATG | 0.411
AATATTGA | 0.327
GATATACA | 0.205
GAATCAAA | 0.13
GGGACGGA | -0.273
ACCCGTCG | -0.0362
ATATATAG | 0.468
ACAATAAA | 0.356
TGATTTAA | 0.347
CTTATAAC | 0.352
CTCGTAAG | -0.0264
AAGAGGTC | -0.209
GACGCAGC | -0.356
CGCACACG | -0.149
TATATGCA | 0.412
AAAGTGAT | 0.155
AAAATTAT | 0.355
ACTTTTTC | 0.0911
CCTTATAA | 0.338
ATTATACA | 0.388
